PubChem BioAssay AID1063 (University of Pittsburgh Molecular Library Screening Center, 2008)
In all, about 200,000 compounds went through this assay and about 18,000 (9%) were called active. Many of the other results were omitted from the sample, so actives are more common in it than they were. A number with no mark means an inactive call. Rule as the data show it: active = inhibition above about 50%; inactive = the rest.

Assay: Leishmania major promastigote growth inhibition, primary screen (AID 1063);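 also: promastigotes grown with compound for 44 hours at 28 °C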
Details: Leishmania major promastigotes, resazurin fluorescence viability; at 10 µM; active compounds read high

Row | Structure (SMILES) | inhibition
1 | COc1cccc(CNCCc2c[nH]c3ccccc23)c1OCc1ccccc1F | 101% (active)
2 | CC(C)Oc1ccccc1C(=O)NC(CO)C(=O)O (stereo unspecified) | -2.66%
3 | Cc1cccc(N(CC(=O)N=Nc2c(O)[nH]c3ccccc23)S(C)(=O)=O)c1C | 95.3% (active)
4 | CCN1CCN(c2cc3nc(C)n(Cc4ccccc4)c(=O)c3cc2NC(=O)c2ccccc2F)CC1 | 98.3% (active)
5 | COc1ccc(CNC(=O)CCCn2nc(C)c([N+](=O)[O-])c2C)cc1 | -8.33%
6 | Cc1cccn2c(CN(C)C3CCCc4ccccc43)c(C(=O)N3CCOCC3)nc12 (stereo unspecified) | 7.87%
7 | COCCn1c(C)cc(C(=O)CSc2ncnc3sc4c(c23)CCC4)c1C | -5.34%
8 | COc1ccc(OC)c2[nH]c(=O)c(CCNC(=O)C(=O)c3c[nH]c4ccccc34)cc12 | -6.77%
9 | Cc1ccc(-c2cc(=O)c3ccc(F)cc3[nH]2)cc1 | 1.73%
10 | C/C(=N/Nc1ccc(Cl)cc1)c1cnnc(-c2ccccc2)n1 | 2.35%
11 | Cc1ccc(SCCC(=O)Nc2cc(C)on2)cc1 | -6.06%
12 | C=CCNC(=S)N1CCN(CCN=Cc2c(C)[nH]n(-c3ccc([N+](=O)[O-])cc3)c2=O)CC1 | -7.1%
13 | CC(=O)Oc1ccccc1C1=NN(C(C)=O)C(c2ccccc2)C1 (stereo unspecified) | -5.99%
14 | O=C(CN1CCCCCC1)N1c2ccccc2Sc2ccc(C(F)(F)F)cc21 | 46%
15 | O=C1CSC(c2cccc(F)c2)N1c1ccccc1F (stereo unspecified) | 1.64%
16 | CCOC(=O)c1ccccc1NS(=O)(=O)c1ccc(OC)cc1 | 2.32%
17 | CCOc1c(CNCc2ccc(C(=O)O)cc2)cccc1OC | -5.92%
18 | CCCC(c1nnnn1C(C)(C)C)N1CCN(Cc2ccccc2)CC1 (stereo unspecified) | -6.34%
19 | O=C(CCn1c(=O)[nH]c2ccccc2c1=O)NCCCN1CCN(c2cccc(Cl)c2)CC1 | 3.18%
20 | COC(=O)c1ccc(Oc2nc(Nc3ccc(F)cc3)nc(N3CCCC3)n2)cc1 | 2.39%
21 | O=C(c1ccc2c(c1)N(Cc1ccc(F)cc1)C(=O)c1ccccc1S2(=O)=O)N1CCN(c2ccccn2)CC1 | 97% (active)
22 | N#Cc1nc(COc2ccc(-c3ccccc3)cc2)oc1NCc1cccnc1 | 7.49%
23 | Cc1cccc(C(=O)Nc2ccccc2C(=O)NCc2cccnc2)c1 | -3.01%
24 | O=C(NCCc1ccc(F)cc1)c1n[nH]c2ccccc12 | 3.08%
25 | O=C(NCCN1CCOCC1)[C@H](Cc1ccccc1)N1C(=O)c2ccccc2C1=O | -3.08%
26 | N/C(=N\OC(=O)Cc1ccccc1[N+](=O)[O-])c1ccc(Br)cc1 | 10.7%

Row | Structure (SMILES) | inhibition
27 | COc1ccc(/C=C/C(=O)c2ccc(NS(=O)(=O)c3ccc(C)cc3)cc2)cc1O | 99.6% (active)
28 | Cc1cccc(/C(N)=N/OC(=O)c2ccccc2Cl)c1 | 16.9%
29 | Cc1cc(C(F)F)n2nc(C(=O)Nc3ccc(S(=O)(=O)NC45CC6CC(CC(C6)C4)C5)cc3)nc2n1 | 99% (active)
30 | O=C1Oc2ccccc2C(=O)/C1=C/c1ccccc1O | 7.18%
31 | O=C(CN1C(=O)C2C3C=CC(C3)C2C1=O)NCCc1ccccc1Cl (stereo unspecified) | 0.65%
32 | Fc1ccccc1Cn1cnc(NC(=S)NCCc2ccccc2)n1 | -2.69%
33 | CCOc1ccc2nc(Cl)c(C3CC(c4ccccc4)=NN3C(=O)c3cccs3)cc2c1 (stereo unspecified) | 66.5% (active)
34 | CNC(=S)N1N=C(c2ccccc2)CC1c1ccc(Br)cc1 (stereo unspecified) | 99.3% (active)
35 | O=C(NCCCN1CCOCC1)c1cc2c(s1)CCC2 | 79% (active)
36 | Cc1ccc(N=C2NC(=O)c3cccc([N+](=O)[O-])c32)cc1 | -1.43%
37 | COc1ccc2nc(Nc3nc4ccc(NC(C)=O)cc4s3)sc2c1 | 6.91%
38 | O=c1c2cc3c(=O)n(CC4CCCO4)c(=O)c3cc2c(=O)n1CC1CCCO1 (stereo unspecified) | -5.65%
39 | CCN1CCN(C(=O)C2(NC(=O)Nc3cccc(F)c3)CCCCC2)CC1 | 29.9%
40 | Cc1c(CCOC(=O)c2cc([N+](=O)[O-])ccc2Cl)sc[n+]1CCCCS(=O)(=O)[O-] | -8.59%
41 | COc1ccc(C2CC(c3ccc(Cl)cc3Cl)Nc3nc(N)nn32)cc1OC (stereo unspecified) | -5%
42 | COc1cccc(CNC(=O)CCN2C(=S)NC(C)(C)CC2C)c1 (stereo unspecified) | -13.5%
43 | Cc1cc(OCCN2CCCC2)ccc1C(C)C | 96.4% (active)
44 | CC(Nc1nc(N2CCN(CCO)CC2)nc2ccccc12)c1ccccc1 (stereo unspecified) | 16.7%
45 | N#CC1=C(N)Oc2c(sc3ccccc23)C1c1ccco1 (stereo unspecified) | 9.33%
46 | CN1CCN(Cc2nc3c(c(=O)n(C)c(=O)n3C)n2Cc2cccc3ccccc23)CC1 | 58.8% (active)
47 | O=C(Cc1ccccc1)NNC(=O)C1CCN(c2ncccn2)CC1 | -9.12%
48 | CN(Cc1cc2cc(F)ccc2[nH]1)Cc1nc(-c2cnccn2)no1 | -6.82%
49 | COc1ccccc1-c1nnc(SCC(=O)Nc2ccccc2)o1 | 2.06%
50 | CC(=O)NC(=S)NNC(=O)c1ccc(Br)cc1 | -4.54%
51 | COc1ccc(C2CC(=O)Nc3sc(=N)c4c(N)c(C#N)c(N)nc4c32)cc1OC (stereo unspecified) | -5.32%
52 | CCOC(=O)c1cc2c(n(-c3ccc(C)cc3)c1=O)CCCC2=O | 15.4%

Row | Structure (SMILES) | inhibition
53 | COc1ccc(C(=O)/C=C/c2ccc(OC3CSC3)cc2)cc1 | 75.7% (active)
54 | CC(=O)/C(=N\Nc1ccc(Cl)cc1Cl)Sc1cccc2cccnc12 | 96.8% (active)
55 | CC1=NN(c2ccccc2)C(=O)C1C(=O)c1ccc([N+](=O)[O-])cc1 (stereo unspecified) | -7.88%
56 | O=C(NCC1CCCO1)c1ccc2ccccc2n1 (stereo unspecified) | -4.29%
57 | CCOc1ccc(CN2CCN(Cc3ccc(C)o3)CC2CCO)cc1 (stereo unspecified) | -0.08%
58 | COc1ccc(C2C(C(=O)Nc3ccccc3OC)=C(C)Nc3nnnn32)c(OC)c1 (stereo unspecified) | 15.1%
59 | O=C1Nc2ccccc2C12Nc1ccccc1S2 (stereo unspecified) | -4.59%
60 | O=C(O)C1C2CC2CN1C(=O)c1ccc(Cl)cc1Cl (stereo unspecified) | -2.09%
61 | Cc1ccc(C(=O)N2CCCCCC2)cc1Br | 1.69%
62 | CCOC(=O)C1(Cc2cccc(OC)c2)CCCN(S(=O)(=O)c2cccnc2)C1 (stereo unspecified) | 1.74%
63 | COCCNc1nc(-n2nc(C)cc2C)nc2sc3c(c12)CCCC3 | 64% (active)
64 | CN(c1ccccc1)S(=O)(=O)c1cc(C(=O)OCC(=O)N2CCN(C(=O)c3ccco3)CC2)ccc1Cl | -3.3%
65 | Cn1c(=O)c2c(nc(N3CCCCCC3)n2CC(=O)c2ccc(Br)cc2)n(C)c1=O | -0.4%
66 | CC(C)OCC(O)CN1CCN(C(c2ccccc2)c2ccccc2)CC1 (stereo unspecified) | 0.57%
67 | COc1ccc(-n2cnc3cc(NCc4ccco4)ccc32)cc1 | 90.2% (active)
68 | CCC(=O)Oc1cccc(C(=O)Nc2ccc(-c3nnc(-c4ccco4)o3)cc2)c1 | 98.9% (active)
69 | Cc1ccc(SC(C)C(=O)NCc2ccc(F)cc2)cc1 (stereo unspecified) | -1.71%
70 | COc1ccc(N/N=C2/CCCCC2=O)cc1 | 67.6% (active)
71 | CC(C)(C)n1nnnc1C(c1ccc(F)cc1)N1CCN(Cc2ccc3c(c2)OCO3)CC1 (stereo unspecified) | 48.1%
72 | O=C(/C=C/c1ccc(Cl)cc1Cl)NCc1ccco1 | -1.38%
73 | CCn1c(NC(=O)c2ccccc2)c(-c2cccs2)c(=O)c2ccccc21 | 0.95%
74 | CS(=O)(=O)n1nc(-c2ccco2)nc1N | -6.28%
75 | CCC(C)NCC(=O)Nc1ccc([N+](=O)[O-])cc1C(=O)Nc1ccccc1F (stereo unspecified) | 11.7%
76 | CC(C)(C)NC(=O)NC(=O)COC(=O)C1(C)CC1(Cl)Cl (stereo unspecified) | 0.27%
77 | CC1(c2cccc([N+](=O)[O-])c2)CC(C)(C)N(C(=O)c2ccccc2)c2ccccc21 (stereo unspecified) | 22.4%
78 | CCOc1cc2[nH]c(=O)n(Cc3ccc(C(=O)NCCCN4CCCC4=O)cc3)c(=O)c2cc1OCC | -1.97%

Row | Structure (SMILES) | inhibition
79 | COc1cc2c(cc1OC)C(C(C)C)=NC(C)(C)C2 | -1.29%
80 | O=C(Nc1nc2ccc(S(=O)(=O)N3CCCC3)cc2s1)C1CCCO1 (stereo unspecified) | 2.48%
81 | Cc1cnc(C(=O)N2CCCC(C(=O)c3ccc(C(F)(F)F)cc3)C2)cn1 (stereo unspecified) | 3.62%
82 | CCCCNc1nc2c(c(=O)n(C)c(=O)n2C)n1Cc1cccc(OC)c1 | 4.44%
83 | C/C(=N\NC(=O)OC(C)(C)C)c1ccc[nH]1 | -3.24%
84 | C=CCNC(=O)/C(=C\c1cccc([N+](=O)[O-])c1)NC(=O)c1ccccc1 | -2.62%
85 | COc1cc2[nH]c(=O)n(Cc3ccc(C(=O)NC4CCN(Cc5ccccc5)CC4)cc3)c(=O)c2cc1OC | -5.05%
86 | O=C(COc1cccc2ccccc12)Nc1cc(S(=O)(=O)N2CCOCC2)ccc1N1CCOCC1 | 61.2% (active)
87 | CS(=O)(=O)N1CCc2cc(C(=O)Nc3ccccc3)ccc21 | -3.72%
88 | COc1ccc(Cl)cc1N(CC(=O)N1CCCCC1)S(C)(=O)=O | -4.47%
89 | COc1ccc(S(=O)(=O)N2CCOCC2)cc1NC(=O)CSc1ncnc2ccccc12 | 23%
90 | CCOc1ccc(CN2CCN(Cc3ccon3)CC2CCO)cc1 (stereo unspecified) | -5.47%
91 | Cc1nc2nc[nH]n2c(=O)c1C/C=C/c1ccccc1 | -0.45%
92 | CCn1c(CNC(=O)c2ccco2)nnc1SCC(=O)Nc1cccc(F)c1 | -1.95%
93 | COC(=O)c1ccc(-n2cnc3ccccc32)nc1 | 25%
94 | COCCNC(=S)N1CCC(NC(=O)C23CC4CC(CC(C4)C2)C3)CC1 | 73.8% (active)
95 | CCOn1c(=O)c(=O)n(O)c2ccccc21 | -2.81%
96 | O=C(/C=C/c1ccc(Cl)c([N+](=O)[O-])c1)c1cccnc1 | 100% (active)
97 | Cc1cc(C)n2nc(SCC(=O)NC(=O)NCc3ccco3)nc2n1 | -4.34%
98 | NS(=O)(=O)c1ccc(NC(=O)/C=C/c2ccccc2Cl)cc1 | 0.13%
99 | CCOC(=O)c1sc2nc(CSc3ccccc3)[nH]c(=O)c2c1C | 14.1%
100 | Cc1ccc(N=Cc2c(O)cc(C)oc2=O)c(C)c1 | -1.99%
101 | CC(=O)Nc1nc(N(C)C)nc(N(C)C)n1 | 2.36%
